Measurements reported in the supplement of paper PMC10849652.
The full data set covers some 8,800 targets. This sample favours those with a hit. About 0.5% of all pairs of compound and target were hits.

These targets were tested with Cc1nc(Nc2ncc(C(=O)Nc3c(C)cccc3Cl)s2)cc(N2CCN(CCO)CC2)n1 [dasatinib] (assay: log2 fold change, soluble protein after heating vs DMSO (PISA); higher = thermal stabilisation; K562 lysate, 10 uM; active = over 0.2 and 3.5 SD of the protein, either way, in both replicates (recomputed)).
Outline: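 K562 pellets were dounce-homogenised in PBS pH 7.4 with 1 mM MgCl2, and the crude extract at 1 mg/mL protein was treated with 10 μM compound for 30 min. Aliquots were heated for 3 min across 48°C-58°C, pooled, and brought to 0.5% NP-40 at 4°C; soluble protein was the supernatant after 21,000xg for 90 min. Soluble protein was quantified by TMTpro 16plex LC-MS/MS with channel sums equalised, and reported as log2 fold change in thermal stability against DMSO controls, with values from duplicates.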

Chain of UniProt P14866 (P14866 whole entry, looked up): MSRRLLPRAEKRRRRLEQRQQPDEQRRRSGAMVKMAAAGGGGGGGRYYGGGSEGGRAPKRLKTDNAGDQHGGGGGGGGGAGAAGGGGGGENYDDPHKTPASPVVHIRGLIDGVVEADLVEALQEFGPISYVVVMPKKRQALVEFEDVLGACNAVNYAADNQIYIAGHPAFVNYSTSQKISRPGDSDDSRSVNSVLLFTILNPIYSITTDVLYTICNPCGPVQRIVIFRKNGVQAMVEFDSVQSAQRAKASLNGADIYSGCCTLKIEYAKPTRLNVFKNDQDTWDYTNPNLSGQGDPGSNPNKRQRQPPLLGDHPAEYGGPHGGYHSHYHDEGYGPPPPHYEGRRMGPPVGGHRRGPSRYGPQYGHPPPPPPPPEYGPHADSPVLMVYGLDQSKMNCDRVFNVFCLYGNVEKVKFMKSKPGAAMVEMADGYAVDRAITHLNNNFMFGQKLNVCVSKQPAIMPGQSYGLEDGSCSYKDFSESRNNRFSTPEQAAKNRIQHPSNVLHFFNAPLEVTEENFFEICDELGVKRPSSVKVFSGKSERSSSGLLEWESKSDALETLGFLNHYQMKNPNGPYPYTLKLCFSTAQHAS
Chain of UniProt Q53GQ0 (Q53GQ0 whole entry, looked up): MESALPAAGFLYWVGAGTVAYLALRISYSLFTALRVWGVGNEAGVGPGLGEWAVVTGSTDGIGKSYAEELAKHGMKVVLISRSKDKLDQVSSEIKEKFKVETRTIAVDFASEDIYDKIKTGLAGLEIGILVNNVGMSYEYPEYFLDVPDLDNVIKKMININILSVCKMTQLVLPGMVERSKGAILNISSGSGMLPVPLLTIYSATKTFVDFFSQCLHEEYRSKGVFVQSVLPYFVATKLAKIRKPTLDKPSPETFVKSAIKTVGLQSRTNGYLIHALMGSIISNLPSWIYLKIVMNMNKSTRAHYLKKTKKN
Chain of UniProt Q14103 (Q14103 whole entry, looked up): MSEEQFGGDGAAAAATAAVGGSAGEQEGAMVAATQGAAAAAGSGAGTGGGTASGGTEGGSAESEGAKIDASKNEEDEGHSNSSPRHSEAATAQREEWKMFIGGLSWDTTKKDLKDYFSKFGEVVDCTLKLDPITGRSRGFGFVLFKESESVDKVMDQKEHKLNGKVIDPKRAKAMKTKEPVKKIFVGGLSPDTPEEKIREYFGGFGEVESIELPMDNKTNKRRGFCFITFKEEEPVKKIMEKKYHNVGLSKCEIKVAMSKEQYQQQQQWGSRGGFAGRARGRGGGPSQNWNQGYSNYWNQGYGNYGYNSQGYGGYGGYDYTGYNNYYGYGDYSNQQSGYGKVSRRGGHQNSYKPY
Chain of UniProt Q68E01 (Q68E01 whole entry, looked up): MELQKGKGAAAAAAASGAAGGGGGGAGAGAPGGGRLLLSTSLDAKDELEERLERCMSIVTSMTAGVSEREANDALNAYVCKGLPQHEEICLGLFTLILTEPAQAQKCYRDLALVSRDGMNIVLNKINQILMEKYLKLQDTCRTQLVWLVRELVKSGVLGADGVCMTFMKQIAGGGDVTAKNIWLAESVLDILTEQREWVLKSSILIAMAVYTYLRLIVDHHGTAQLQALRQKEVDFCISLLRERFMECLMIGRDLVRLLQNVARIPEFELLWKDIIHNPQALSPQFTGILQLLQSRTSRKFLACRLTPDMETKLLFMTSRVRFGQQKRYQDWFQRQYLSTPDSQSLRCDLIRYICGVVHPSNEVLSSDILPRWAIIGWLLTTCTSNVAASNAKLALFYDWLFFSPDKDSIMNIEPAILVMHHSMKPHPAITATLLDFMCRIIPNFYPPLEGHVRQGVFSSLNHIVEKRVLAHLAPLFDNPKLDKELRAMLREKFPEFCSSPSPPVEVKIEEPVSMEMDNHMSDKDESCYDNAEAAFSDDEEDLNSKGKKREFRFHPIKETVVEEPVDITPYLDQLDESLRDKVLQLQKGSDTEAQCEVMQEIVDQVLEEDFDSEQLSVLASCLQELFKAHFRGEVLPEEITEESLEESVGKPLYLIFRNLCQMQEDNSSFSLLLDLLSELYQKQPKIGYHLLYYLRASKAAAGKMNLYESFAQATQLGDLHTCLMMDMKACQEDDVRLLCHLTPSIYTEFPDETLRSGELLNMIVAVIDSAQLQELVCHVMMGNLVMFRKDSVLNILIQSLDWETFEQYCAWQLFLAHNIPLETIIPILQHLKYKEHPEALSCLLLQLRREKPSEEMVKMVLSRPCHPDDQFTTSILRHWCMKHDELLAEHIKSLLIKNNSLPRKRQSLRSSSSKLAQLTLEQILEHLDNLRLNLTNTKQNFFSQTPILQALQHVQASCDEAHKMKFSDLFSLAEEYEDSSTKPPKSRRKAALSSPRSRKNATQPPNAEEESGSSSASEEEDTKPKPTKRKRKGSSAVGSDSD
Chain of UniProt Q27J81 (Q27J81 whole entry, looked up): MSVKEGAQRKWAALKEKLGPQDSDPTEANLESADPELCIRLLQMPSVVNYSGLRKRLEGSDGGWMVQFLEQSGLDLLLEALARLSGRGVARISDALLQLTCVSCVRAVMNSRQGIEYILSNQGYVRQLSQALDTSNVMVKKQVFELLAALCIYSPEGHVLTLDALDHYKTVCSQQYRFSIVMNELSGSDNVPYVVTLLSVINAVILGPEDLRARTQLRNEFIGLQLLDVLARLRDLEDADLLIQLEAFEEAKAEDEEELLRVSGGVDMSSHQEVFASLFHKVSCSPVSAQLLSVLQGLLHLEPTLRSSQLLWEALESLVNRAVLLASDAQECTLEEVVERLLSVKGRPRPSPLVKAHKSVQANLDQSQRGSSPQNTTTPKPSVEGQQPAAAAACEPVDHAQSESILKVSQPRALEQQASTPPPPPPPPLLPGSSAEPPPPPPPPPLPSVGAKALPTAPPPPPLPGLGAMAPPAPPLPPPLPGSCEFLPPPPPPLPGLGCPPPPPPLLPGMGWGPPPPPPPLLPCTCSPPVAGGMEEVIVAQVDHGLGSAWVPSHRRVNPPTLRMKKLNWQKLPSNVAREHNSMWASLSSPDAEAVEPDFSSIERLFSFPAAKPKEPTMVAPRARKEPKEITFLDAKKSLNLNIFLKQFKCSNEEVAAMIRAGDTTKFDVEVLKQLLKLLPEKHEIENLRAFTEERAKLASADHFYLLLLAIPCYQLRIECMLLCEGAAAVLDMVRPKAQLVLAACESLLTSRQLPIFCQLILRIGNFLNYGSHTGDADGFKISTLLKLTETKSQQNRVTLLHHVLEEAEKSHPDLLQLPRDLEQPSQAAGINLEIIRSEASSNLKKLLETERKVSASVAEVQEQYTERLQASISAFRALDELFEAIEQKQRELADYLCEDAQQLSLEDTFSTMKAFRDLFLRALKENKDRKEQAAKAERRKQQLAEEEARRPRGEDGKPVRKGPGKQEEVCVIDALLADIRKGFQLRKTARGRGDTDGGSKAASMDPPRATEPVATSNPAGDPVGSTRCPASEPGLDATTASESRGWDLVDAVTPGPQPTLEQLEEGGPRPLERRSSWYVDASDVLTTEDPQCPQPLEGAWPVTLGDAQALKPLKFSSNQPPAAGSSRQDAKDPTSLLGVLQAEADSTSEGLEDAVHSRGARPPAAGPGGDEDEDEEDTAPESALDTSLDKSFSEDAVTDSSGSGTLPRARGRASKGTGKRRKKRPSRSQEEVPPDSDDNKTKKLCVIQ
Chain of UniProt P23677 (P23677 whole entry, looked up): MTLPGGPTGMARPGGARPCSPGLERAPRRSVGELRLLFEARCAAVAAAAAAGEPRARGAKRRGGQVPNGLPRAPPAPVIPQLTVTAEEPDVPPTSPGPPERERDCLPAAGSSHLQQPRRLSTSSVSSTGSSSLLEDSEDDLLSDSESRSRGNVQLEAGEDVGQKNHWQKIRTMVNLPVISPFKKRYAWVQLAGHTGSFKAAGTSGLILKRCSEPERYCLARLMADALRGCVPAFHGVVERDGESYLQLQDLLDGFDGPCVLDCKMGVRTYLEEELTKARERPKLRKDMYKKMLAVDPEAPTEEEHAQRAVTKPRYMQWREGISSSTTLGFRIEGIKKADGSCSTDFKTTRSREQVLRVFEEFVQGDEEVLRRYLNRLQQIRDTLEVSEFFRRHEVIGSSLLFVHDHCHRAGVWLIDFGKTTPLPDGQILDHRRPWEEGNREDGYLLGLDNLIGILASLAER
Chain of UniProt Q8NC54 (Q8NC54 whole entry, looked up): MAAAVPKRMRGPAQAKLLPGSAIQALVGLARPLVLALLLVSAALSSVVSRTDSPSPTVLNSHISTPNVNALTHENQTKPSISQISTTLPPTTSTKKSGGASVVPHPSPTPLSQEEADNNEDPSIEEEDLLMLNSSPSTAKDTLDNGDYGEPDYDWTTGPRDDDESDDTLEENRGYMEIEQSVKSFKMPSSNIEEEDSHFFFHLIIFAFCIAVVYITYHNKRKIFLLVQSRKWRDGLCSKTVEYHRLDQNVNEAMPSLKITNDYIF
Chain of UniProt Q01581 (Q01581 whole entry, looked up): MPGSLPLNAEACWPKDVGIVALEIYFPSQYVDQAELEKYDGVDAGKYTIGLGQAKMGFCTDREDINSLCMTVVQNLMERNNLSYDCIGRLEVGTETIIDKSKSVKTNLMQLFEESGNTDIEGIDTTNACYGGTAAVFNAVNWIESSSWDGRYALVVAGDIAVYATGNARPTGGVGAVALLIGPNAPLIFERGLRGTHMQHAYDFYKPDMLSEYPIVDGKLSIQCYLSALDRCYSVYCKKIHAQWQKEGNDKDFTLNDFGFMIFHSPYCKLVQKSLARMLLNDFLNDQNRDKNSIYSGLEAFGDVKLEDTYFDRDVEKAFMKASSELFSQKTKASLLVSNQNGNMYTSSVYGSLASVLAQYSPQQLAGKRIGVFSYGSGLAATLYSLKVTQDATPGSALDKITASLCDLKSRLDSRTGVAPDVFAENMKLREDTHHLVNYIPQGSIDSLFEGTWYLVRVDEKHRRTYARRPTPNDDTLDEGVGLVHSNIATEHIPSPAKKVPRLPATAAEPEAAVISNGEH
Chain of UniProt Q96AB3 (Q96AB3 whole entry, looked up): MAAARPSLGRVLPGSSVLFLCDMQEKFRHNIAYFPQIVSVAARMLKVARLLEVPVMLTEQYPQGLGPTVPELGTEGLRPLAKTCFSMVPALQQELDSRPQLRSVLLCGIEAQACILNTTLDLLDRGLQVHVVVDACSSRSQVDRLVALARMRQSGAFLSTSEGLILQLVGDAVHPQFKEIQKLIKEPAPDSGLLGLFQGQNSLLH

log2 fold change, inactive:
GTPBP2 (UniProt Q9BX10) -0.023, GMDS (UniProt O60547) -0.043, HSPA8 (UniProt E9PK54) -0.024, ILK (UniProt Q13418) 0.071, HNRNPUL2 (UniProt Q1KMD3) 0.002, KDM1A (UniProt O60341) -0.023, INF2 (UniProt Q27J81) 0.032, ITPKA (UniProt P23677) -0.064, INTS3 (UniProt Q68E01) -0.05, KBTBD4 isoform 2 (UniProt Q9NVX7) -0.017, HNRNPL (UniProt P14866) -0.036, HK1 isoform 2 (UniProt P19367) -0.026, HAUS8 (UniProt Q9BT25) -0.073, IMMT (UniProt Q16891) -0.075, HIST2H2AA3 (UniProt Q6FI13) 0.081, HAUS6 (UniProt Q7Z4H7) -0.057, ISY1 isoform 1 (UniProt Q9ULR0) 0.002, HLCS (UniProt P50747) 0.012, HSD17B12 (UniProt Q53GQ0) 0.016, HAUS7 isoform 2 (UniProt Q99871) 0.015, GTF2A1 (UniProt P52655) 0.022, IL18R1 (UniProt Q13478) 0.181, IRAK4 (UniProt Q9NWZ3) 0.051, GLUD2 (UniProt P49448) 0.013, HAUS4 (UniProt Q9H6D7) -0.052, HNRNPD isoform 2 (UniProt Q14103) -0.02, HECTD3 (UniProt Q5T447) -0.016, GTF2H1 (UniProt P32780) -0.012, KARS1 (UniProt Q15046) -0.031, HMGCS1 (UniProt Q01581) 0.02, HNRNPAB isoform 3 (UniProt Q99729) 0.022, ISOC2 (UniProt Q96AB3) 0.026, IGF2BP3 (UniProt O00425) -0.035, KBTBD2 (UniProt Q8IY47) 0.012, H2AFY (UniProt O75367) -0.087, KCT2 (UniProt Q8NC54) 0.025
